Test systems include T-47D breast; BT-549 breast; SW-620 colon; MCF7 breast; HCT-116 colon; HCC-2998 colon; KM12 colon.
Holding throughout (assay): NCI-60 one-dose screen, 48 h (100 = growth as untreated, 0 = no growth, -100 = all killed)
Holding throughout (details): 10 µM unless noted

The panel holds about 83,000 compounds, 20% with a hit somewhere; the sample as a whole holds those more often.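 96-well plates, one dose, 48 hours. Percent growth reported; active if below 10.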 A number with no mark means an inactive call. The source made the active and inactive calls.

With `COc1cc(-c2nc(NC(C)=O)sc2-c2ccnc(NCCNS(=O)(=O)c3ccccc3)n2)ccc1Cl`, the growth in the test with T-47D breast is 41.8%; with BT-549 breast, -8.24% (active); in the test on SW-620 colon, 33.3%; with MCF7 breast, 14.1%; in the test with HCT-116 colon, 12.2%; in the test with HCC-2998 colon, 73.2%. For the same molecule, in the test on KM12 colon, the growth is 25.6%.
`O=C(Cn1nnc2ccccc21)Nc1ccc(-c2nc3ccccc3s2)cc1`: the growth with T-47D breast is 66.9%; with BT-549 breast, 86.5%; with SW-620 colon, 94.5%; with MCF7 breast, 28.9%; in the test on HCT-116 colon it was 97.4%; in the test with HCC-2998 colon, 93.7%. Further, the growth with KM12 colon was 91.4%.
Consider `CCOC(=O)Cn1c(=O)c2c3ccccc3n(C)c2n2nnc(-c3ccccc3)c12`, for which the growth with T-47D breast was 95.1%; in the test with BT-549 breast, 104%; with SW-620 colon, 95.7%; in the test with MCF7 breast it was 81.8%; in the test with HCT-116 colon, 65%; with HCC-2998 colon, 67.8%. In addition, in the test on KM12 colon, the growth was 99.7%.
Take `COC(=O)c1c2c(c(C)[n+]([O-])c1C)C(=O)C=CC2=O`: the growth was -12.6% (active) with T-47D breast; -90.3% (active) with BT-549 breast; -19.5% (active) with SW-620 colon; -59.4% (active) with MCF7 breast; -14% (active) in the test on HCT-116 colon; -61.3% (active) in the test with HCC-2998 colon.
As to `C/C(=C(/c1ccc(Cl)cc1)c1ccc(OCCCN(C)C)cc1)c1ccc(Cl)cc1`, the growth with T-47D breast was 69.1%; with BT-549 breast, 111%; in the test on SW-620 colon it was 64%; with MCF7 breast, 34.3%; in the test on HCT-116 colon, 52.4%; in the test with HCC-2998 colon, 101%. Moreover, the growth with KM12 colon was 79.9%.
Turning to `COc1cc(C2C3=C(COC3=O)N(CCO)c3cc4c(cc32)OCCO4)cc(OC)c1OC` (centres undefined), the growth was 67.2% in the test with T-47D breast; -4.33% (active) in the test with BT-549 breast; 11.9% in the test with SW-620 colon; 11.2% with MCF7 breast; 0.547% (active) in the test with HCT-116 colon; -0.511% (active) in the test with HCC-2998 colon. Moreover, the growth in the test with KM12 colon was -28.6% (active).
On to `C=CC(=O)N1CCN(c2ccc3cccc(NC(=O)c4cnc(C)cn4)c3n2)CC1`, for which the growth is 28.2% in the test on T-47D breast; 34.3% with BT-549 breast; 48.7% in the test on SW-620 colon; 48.2% in the test with MCF7 breast; 27.4% in the test with HCT-116 colon; 72.4% in the test on HCC-2998 colon. The growth in the test on KM12 colon is 23%.
For the molecule `O=C1/C(=C/c2ccc(C(F)(F)F)cc2)COc2ccc(O)c(O)c21`, the growth in the test on T-47D breast was -36.8% (active); in the test with BT-549 breast, 10.9%; in the test with SW-620 colon it was -46% (active); in the test on HCT-116 colon, -35.5% (active); with HCC-2998 colon, -39.2% (active); in the test with KM12 colon, -31.3% (active).
For the molecule `C/C(=N\Nc1nc(C)cs1)c1cc2ccccc2o1`, the growth in the test on T-47D breast was 21.4%; with BT-549 breast it was 99.3%; in the test on SW-620 colon, 100%; in the test on MCF7 breast it was 74.2%; in the test on HCT-116 colon, 79.3%; in the test on HCC-2998 colon, 112%. Also, the growth with KM12 colon is 95.5%.
With `O=C(NCc1ccccc1O)c1cccc2ccccc12`, the growth is 59.7% in the test with T-47D breast; 68.8% in the test with BT-549 breast; 87.6% in the test on SW-620 colon; 83.9% in the test with MCF7 breast; 69.1% in the test on HCT-116 colon; 89.9% in the test with HCC-2998 colon. Further, the growth with KM12 colon was 85%.
For the molecule `C#Cc1cccc(Oc2ccc(NC(=O)CCl)cc2)c1`, the growth in the test with T-47D breast was 53.9% [8.25 µM]; in the test on BT-549 breast it was 38.7% [8.25 µM]; in the test with SW-620 colon it was 15.9% [8.25 µM]; in the test with MCF7 breast, 13.5% [8.25 µM]; in the test on HCT-116 colon, -0.801% [8.25 µM] (active); in the test on HCC-2998 colon, 83% [8.25 µM]. In addition, the growth in the test on KM12 colon was 64.2% [8.25 µM].
On to `CCOC(=O)C1CCN(c2ccc(N3C[C@@H](CNCc4ccc(C(=N)N)cc4)OC3=O)cc2)CC1`, for which the growth in the test with T-47D breast is 96.2%; in the test with BT-549 breast, 94.4%; in the test with SW-620 colon, 97.1%; in the test on MCF7 breast it was 97.2%; with HCT-116 colon, 98.9%; in the test with HCC-2998 colon, 108%. Besides, in the test on KM12 colon, the growth was 98.7%.
In the case of `COc1ccccc1NC(=O)c1ccc(/C=C/C(=O)c2nccn2C)cc1`, the growth was -15.8% (active) with T-47D breast; -63.5% (active) in the test on BT-549 breast; -77.7% (active) with SW-620 colon; -45.6% (active) in the test on MCF7 breast; -84.9% (active) in the test with HCT-116 colon; -85.9% (active) with HCC-2998 colon. For the same molecule, the growth in the test on KM12 colon was -73.9% (active).
On to `CCOC(=O)C/C(=N\Nc1cc(=O)[nH]c2ccc(Cl)cc12)C(=O)OCC`, for which the growth with T-47D breast is 102%; in the test with BT-549 breast, 99.3%; in the test with SW-620 colon, 93.8%; in the test with MCF7 breast it was 96.5%; with HCT-116 colon, 100%; with HCC-2998 colon, 97.4%. In the test with KM12 colon, the growth was 102%.
With `CCCCC(=O)Nc1ncc(Cc2ccccc2Cl)s1`, the growth was 34.1% with T-47D breast; 47.1% in the test on BT-549 breast; 24.5% with SW-620 colon; 17.8% with MCF7 breast; 21.2% in the test with HCT-116 colon; 52.6% in the test with HCC-2998 colon. The growth in the test on KM12 colon was 25.2%.
Take `C[N+](C)(C/C=C/c1ccccc1)Cc1ccccc1`: the growth in the test on T-47D breast is 94.4%; in the test with BT-549 breast, 96.1%; with SW-620 colon it was 100%; in the test with MCF7 breast, 100%; in the test on HCT-116 colon it was 95.5%; in the test with HCC-2998 colon, 95.8%. For the same molecule, the growth with KM12 colon is 95.4%.
Take `CC1(C)CC2=C3C=C[C@@H]4[C@@]5(C)CC[C@H](O)C(C)(C)[C@@H]5CC[C@@]4(C)[C@]3(C)CC[C@@]2(C(=O)O)CC1=O`: the growth with T-47D breast was 42.2%; in the test with BT-549 breast, 36.7%; with SW-620 colon it was 43.8%; in the test on MCF7 breast, 31.9%; in the test on HCT-116 colon it was 12.8%; in the test on HCC-2998 colon, 70.3%. Further, the growth in the test on KM12 colon is 42.6%.
Turning to `O=C(c1ccc(F)c(Cl)c1)N1c2ccccc2Sc2ccccc21`, the growth with T-47D breast is 61%; with BT-549 breast, 57.6%; in the test on SW-620 colon, 33.9%; with MCF7 breast it was 51.2%; in the test with HCT-116 colon, 31.4%; with HCC-2998 colon it was 62.3%. In addition, the growth in the test with KM12 colon is 39.6%.

(Values after PubChem BioAssay (NCI).)
